From the supplement of paper PMC10981050
Where “and” joins values, the source holds several entries; their conditions need not be identical. Identical values can stand only once. Counter-ions that a name gives are not always drawn.

Assays:
Assay in all cases: cell viability relative to vehicle control; higher = less cytotoxic
Conditions in all cases: 10 µM
[1] = test system: K562
Method in brief: (§1)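 CRISPR-edited mutant clones and isogenic wild-type clones from four leukaemia lines were screened against Selleck bioactive, kinase and epigenetic probe libraries, with identity-inconsistent compounds excluded. Each compound was acoustically dispensed at a single 10 µM dose into 384-well plates holding 2000 cells in 50 µL medium per well. After 48 h the supernatant was removed and CellTiter-Glo luminescence was read. Viability was expressed as percent of the on-plate vehicle control and analysed in Genedata Screener.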

[2] = test system: MARIMO
Method in brief: as §1

[3] = test system: MOLM14
Method in brief: as §1

[4] = test system: OCI-AML2
Method in brief: as §1

Row | Structure (SMILES) | cell viability ([1]; SRSF2 genotype: SRSF2 P95H/wt) | cell viability ([1]; SRSF2 genotype: SRSF2 wt/wt) [%] | cell viability ([2]; SRSF2 genotype: SRSF2 P95H/wt) [%] | cell viability ([2]; SRSF2 genotype: SRSF2 wt/wt) [%] | cell viability ([3]; SRSF2 genotype: SRSF2 P95H/wt) [%] | cell viability ([3]; SRSF2 genotype: SRSF2 wt/wt) [%] | cell viability ([4]; SRSF2 genotype: P95H/wt) [%] | cell viability ([4]; SRSF2 genotype: wt/wt) [%]
1 | Cc1cc(O)c(-c2ccc([C@@H](C)CN(C)C)cc2)c2c1[nH]c(=O)c1sccc12 | 9.34% and 22.8% | 14.7 | 1.85 | 1.17 | 0.25 | 0.22 | 0.39 | 7.84
2 | C[C@@H](C(=O)Nc1ccc(Cl)cc1)C1CCC(c2ccnc3ccc(F)cc23)CC1 (some centres undefined) | 77% and 77.9% | 69.6 | 81 | 70.5 | 61.9 | 76.4 | 56.8 | 54.5
3 | CCC(C)CC(C)CCCCCCCCC(=O)NC1CC(O)C(O)NC(=O)C2C(O)CCN2C(=O)C(C(O)CC(N)=O)NC(=O)C(C(O)C(O)c2ccc(O)cc2)NC(=O)C2CC(O)CN2C(=O)C(C(C)O)NC1=O (centres undefined) [Pneumocandin B0] | 96.7% and 91.6% | 90 | 97 | 95.1 | 93.5 | 98.7 | 95.7 | 91.8
4 | CC(=O)Oc1cc(C(F)(F)F)ccc1C(=O)O [Triflusal] | 101% and 90.6% | 99.7 | 98.9 | 101 | 97.7 | 101 | 92.2 | 102
5 | N[C@@H](CS)C(=O)O [L-Cysteine HCl] | 87.6% and 82.9% | 82.4 | 89 | 97.7 | 89.1 | 87.8 | 89.1 | 94.3
6 | O=C(O)CCc1ccc(O)cc1 [Phloretic acid] | 99.4% and 99.9% | 94.6 | 93.9 | 104 | 109 | 103 | 99.2 | 105
7 | COc1ccc(C(=O)C(=O)c2ccc(OC)cc2)cc1 | 104% and 97.9% | 104 | 95.5 | 105 | 100 | 106 | 94.5 | 90.8
8 | COc1ccc2cc(-c3nc(-c4ccc([S+](C)[O-])cc4)[nH]c3-c3ccncc3)ccc2c1 (centres undefined) [Tie2 kinase inhibitor] | 79% and 60.2% | 93.8 | 88.6 | 95.9 | 101 | 94.6 | 78.5 | 84.3
9 | COc1cc(Br)c(Nc2nc(-c3c(C)nc4ncccn34)cs2)c(Br)c1 | 20.6% and 23.8% | 24 | 14.7 | 19.2 | 16 | 10.7 | 2.76 | 8.07
10 | OCCOCCN1CCN(Cc2cccc(Oc3ccccc3)c2)CC1 | 97.6% and 99.2% | 94 | 90 | 99.3 | 94.5 | 99.8 | 84 | 93.8
11 | CCCCCCCC/C=C\CCCCCCCCCCCC(=O)O [Erucic acid] | 99.7% and 96.1% | 103 | 101 | 107 | 104 | 107 | 100 | 110
12 | COc1cc2ncnc(Nc3ccc(Oc4ccccc4)cc3C)c2cc1OC | 68% and 80.2% | 79.3 | 81.1 | 66 | 37.5 | 29.9 | 45.6 | 43
13 | NS(=O)(=O)NCCNc1nonc1/C(=N/O)Nc1ccc(F)c(Br)c1 | 97.2% and 102% | 95.5 | 102 | 104 | 103 | 100 | 106 | 109
14 | CNC[C@H](O)c1cccc(O)c1 [Phenylephrine hydrochloride] | 103% and 114% | 109 | 104 | 104 | 101 | 109 | 106 | 103
15 | CC(C)c1ccc(NC(=O)Cn2cnc3c2c(=O)n(C)c(=O)n3C)cc1 | 88.2% and 87.9% | 94.4 | 91 | 96.1 | 95.1 | 96.2 | 87.5 | 91
16 | C/C(=C(/CCOC(=O)c1ccccc1)SC(=O)c1ccccc1)N(C=O)Cc1cnc(C)nc1N [Dibenzoyl Thiamine] | 103% | 107 | 96.5 | 94 | 90.8 | 102 | 99.1 | 109
17 | CN(Cc1cc(Br)cc(Br)c1N)C1CCCCC1 [Bromhexine HCl] | 96.8% and 96.7% | 92.8 | 86.6 | 99.2 | 96.7 | 99.4 | 92.2 | 98.7
18 | N[C@@]1(C(=O)O)CS(=O)(=O)[C@H]2[C@H](C(=O)O)[C@H]21 | 104% and 109% | 115 | 107 | 105 | 109 | 113 | 113 | 98.1
19 | O=c1c2ccccc2oc2ccccc12 [Xanthone (Genicide)] | 102% and 103% | 94.9 | 96.5 | 102 | 105 | 108 | 93.1 | 96.4
20 | C[S+]([O-])c1ccc(-c2nc(-c3ccc(F)cc3)c(-c3ccncc3)[nH]2)cc1 (centres undefined) | 96.3% and 94.8% | 88.4 | 110 | 113 | 109 | 99.9 | 109 | 102
21 | Cc1cnc(-c2cc(N3CCN(C(=O)CCS(C)(=O)=O)CC3)ncc2Cl)c(C)c1 | 98.7% and 98.8% | 96.3 | 101 | 110 | 100 | 104 | 96.2 | 105
22 | Cc1cc(-n2c(=O)[nH]c(=O)n(C)c2=O)ccc1Oc1ccc(SC(F)(F)F)cc1 [Toltrazuril] | 105% and 104% | 103 | 107 | 109 | 99.7 | 101 | 105 | 104

Row | Structure (SMILES) | cell viability ([1]; SRSF2 genotype: SRSF2 P95H/wt) | cell viability ([1]; SRSF2 genotype: SRSF2 wt/wt) [%] | cell viability ([2]; SRSF2 genotype: SRSF2 P95H/wt) [%] | cell viability ([2]; SRSF2 genotype: SRSF2 wt/wt) [%] | cell viability ([3]; SRSF2 genotype: SRSF2 P95H/wt) [%] | cell viability ([3]; SRSF2 genotype: SRSF2 wt/wt) [%] | cell viability ([4]; SRSF2 genotype: P95H/wt) [%] | cell viability ([4]; SRSF2 genotype: wt/wt) [%]
23 | OCCN1C[C@H](O)[C@@H](O)[C@H](O)[C@H]1CO [Miglitol (Glyset)] | 98.3% and 109% | 101 | 106 | 102 | 106 | 106 | 107 | 94.9
24 | CC(C)CC(CC(=O)NO)C(=O)N[C@@H](Cc1ccc2ccccc2c1)C(=O)N[C@@H](C)C(=O)NCCN (some centres undefined) | 105% | 110 | 112 | 109 | 99.1 | 104 | 110 | 106
25 | COc1ccc2cc1Oc1ccc(cc1)C[C@H]1c3c(cc4c(c3Oc3cc5c(cc3OC)CCN(C)[C@@H]5C2)OCO4)CCN1C [Cepharanthine] | 5.44% and 5.78% | 3.74 | 57.9 | 50.3 | 25.4 | 26.7 | 0.56 | 8.53
26 | Cc1ccc(NC(=S)NNc2c([N+](=O)[O-])cc(C(F)(F)F)cc2[N+](=O)[O-])cc1Cl | 81% and 81.3% | 90.4 | 87.3 | 86.2 | 89.3 | 84.6 | 101 | 94.4
27 | CCCCC[C@H](O)/C=C/[C@H]1[C@H](O)CC(=O)[C@@H]1C/C=C\CCCC(=O)O [Dinoprostone] | 99% | 99.1 | 91.4 | 79.3 | 59.1 | 62 | 74.5 | 67.5
28 | CC(=O)NC[C@H]1CN(c2ccc(N3CCOCC3)c(F)c2)C(=O)O1 [Linezolid (Zyvox)] | 81.9% and 81.7% | 84.3 | 85 | 92.5 | 88.3 | 85.5 | 81.4 | 86.7
29 | Cc1cc(Nc2nc(N[C@@H](C)c3ccc(F)cc3)c(C#N)cc2F)n[nH]1 | 53.7% and 73% | 75.5 | 30.6 | 33.4 | 1.75 | 3.5 | 6.13 | 15.8
30 | Nc1c2c(nc3ccccc13)CCCC2 [tacrine hydrochlorid] | 101% and 110% | 112 | 100 | 113 | 103 | 105 | 122 | 94.5
31 | CC(CCC(=O)NCCS(=O)(=O)O)C1CCC2C3C(O)CC4CC(O)CCC4(C)C3CCC12C (centres undefined) [Sodium Tauroursodeoxycholate (TUDC)] | 91.6% and 88.5% | 89.8 | 94 | 103 | 91.7 | 91.2 | 90.3 | 89.4
32 | CC(=O)O[C@]1(C)CC[C@@]23C[C@H]1C(C)(C)[C@@H]2CC[C@H]3C [Cedryl acetate] | 102% and 105% | 104 | 103 | 117 | 101 | 106 | 112 | 110
33 | COc1cc2ncnc(Oc3cccc(NC(=O)Nc4cc(C(C)(C)C(F)(F)F)on4)c3)c2cc1OC | 23.5% and 40.4% | 24.8 | 79.4 | 85 | 33.8 | 23.7 | 60.3 | 61.5
34 | COCCOc1cnc2ccn([C@H](C)c3nnc4c(F)cc(-c5cnn(C)c5)cn34)c(=O)c2c1 | 86.5% and 87.1% | 85.7 | 86.8 | 94.3 | 96.7 | 93.5 | 82 | 85.9
35 | Cc1nc(C)c(C)nc1C [Ligustrazine hydrochloride] | 97.2% and 97.7% | 91.8 | 89.8 | 102 | 95.8 | 98.7 | 87.8 | 107
36 | COCCCc1sc(-c2ccccc2)nc1C(=O)Nc1ccccc1-c1nc2cc(CN3CCCC3)cnc2s1 | 75.7% and 55.8% | 76.6 | 82.7 | 83.6 | 76.7 | 92.5 | 52.1 | 76.2
37 | CC(C)(CO)C(O)C(=O)NCCC(=O)O [Calcium D-Panthotenate] | 95.3% and 94.5% | 95.3 | 95.1 | 105 | 96.8 | 97.2 | 95.4 | 94
38 | Cc1cc(=O)oc2cc(O)ccc12 [4-Methylumbelliferone (4-MU)] | 107% and 96.8% | 99.6 | 98.5 | 96.7 | 102 | 102 | 100 | 99.9
39 | CC(=O)N1C[C@H](O)C[C@H]1C(=O)O [Oxaceprol] | 101% and 93.4% | 99.3 | 104 | 109 | 96.1 | 102 | 94.3 | 106
40 | CCOc1cc(C(C)(C)C)ccc1C1=N[C@@](C)(c2ccc(Cl)cc2)[C@@](C)(c2ccc(Cl)cc2)N1C(=O)N1CCN(CCCS(C)(=O)=O)CC1 | 80.8% and 82.7% | 79.8 | 91.2 | 107 | 0.32 | 0.35 | 0.58 | 13.8
41 | CCc1c2c(nc3ccc(OC(=O)N4CCC(N5CCCCC5)CC4)cc13)-c1cc3c(c(=O)n1C2)COC(=O)[C@]3(O)CC [Irinotecan HCl Trihydrate (Campto)] | 59.7% and 76.8% | 63.1 | 6.18 | 6.47 | 15.1 | 4.24 | 3.79 | 2.87
42 | CN[C@H]1CC[C@@H](c2ccc(Cl)c(Cl)c2)c2ccccc21 [Sertraline HCl] | 30.3% and 54.2% | 52.8 | 41.7 | 48 | 32.7 | 42.9 | 26.2 | 37.5
43 | C[N+]1(C)[C@@H]2CC[C@H]1C[C@@H](OC(=O)C(O)c1ccccc1)C2 (some centres undefined) [Homatropine Methylbromide] | 103% and 100% | 101 | 106 | 114 | 102 | 104 | 92.9 | 105
